Measured values: PubChem BioAssay AID1745850 (National Center for Advancing Translational Sciences (NCATS), 2022)
Hit rate of the full screen: of about 2,100 compounds, about 260 (12%) were called active. Another 58% or so got no clear call; they are omitted. This is one part of the list. Unmarked numbers belong to inactive results. Calls follow the shape of the dose curve; as a rule, active = well fitted cell-killing curve with a large enough effect; inconclusive = small, poorly fitted or top-dose-only effect, or effect the other way; inactive = flat fitted curve, though single readings scatter.
Potency is read from the fitted curve at half-maximal effect.

Assay: Viability Counterscreen for Confirmatory qHTS for Inhibitors of ATXN expression; also: nearly all actives have a fitted effect of over 50% in size
Conditions: HEK-293 ATXN2-luc cells viability, CellTiter-Fluor, 24 h; activity change, negative = cytotoxicity: at the top concentration
Source text: PI: Daniel Scoles Ph.D. University of Utah School of Medicine, Salt Lake City, Utah MLPCN Grant: NS073009 Spinocerebellar ataxia type 2 (SCA2) is a multisystem neurodegenerative disease caused by a dominantly acting mutation leading to expansion of a polyQ domain in the ataxin-2 protein (ATXN2). SCA2 patients develop progressive ataxia and later lose function in other neuronal systems. Prominent parkinsonian signs develop in some patients. Like many neurodegenerative disorders, no symptomatic or disease-modifying treatments are known. The primary objective of the proposed research is to identify compounds inhibiting ATXN2 expression and to test them for efficacy in SCA2 mouse models. We have developed a cell-based assay paired with an in vivo mouse model using identical luciferase expression constructs. This approach takes advantage of an ATXN2-luciferase transgene, with the luciferase gene flanked by the upstream and downstream portions of the ATXN2 gene. Here we describe a 5-7 dose quantitative high thoroughput screen (qHTS) for compounds lowering ATXN2 expression. We screened the NIH Molecular Libraries Small Molecule Repository (MLSMR) and NCGC's mechanistically annotated (MIPE) and drug repurposing (NPC) collections of compounds for lowering expression of an ATXN2-luciferase reporter in HEK-293 cells. The assay is a multiplexed cell viability assay to ensure target reduction in the absence of cytotoxicity. Secondary qHTS assays included a CMV-luciferase reporter expressed in HEK-293 cells as well as a biochemical assay using recombinant luciferase to detect inhibitors of the reporter enzyme. Compounds that inhibit ATXN2 expression but is not cytotoxic were selected for confirmatory and secondary screens.
PROTOCOL TABLE (as described by Inglese J, Shamu CE and Guy RK. 2007) SEQUENCE No. (e.g., 1, 2, 3, etc.); […] (e.g., Cells, Incubation, Reagent, etc.); VALUE; DESCRIPTION. 1; Cells; 4 uL; white, solid bottom, 1536-well Greiner assay plate. 2; Incubation; 2 hr; 37 degree C in 5% humidified CO2. 3; Compounds; 23 nL; Kalypsis pintool (Wako USA) equipped with a 1536-well pin head. 4; Incubation; 24 hr; 37 degree C in 5% humidified CO2. 5; Reagent; 1 uL; Gly-Phe-7-Amino-4-trifluoromethylcoumarin. 6; Incubation; 30 min; 37 degree C in 5% humidified CO2. 7; Detection; Fluorescence; ViewLux plate reader (PerkinElmer). 8; Reagent; 3 uL; SteadyGlo luciferase solution (Promega). 9; Incubation; 5 min; room temperature. 10; Detection; Luminescence; ViewLux plate reader (PerkinElmer). NOTES (numbers refer to Sequence numbers above) 1. S2 cells expressing ATXN2-luciferase reporter were suspended in phenol-red free DMEM and dispensed in assay plates using a Multidrop Combi dispenser (Thermo Fisher Scientific). Wells containing medium only were plated on each plate, and values were used to normalize (100% inhibition) in the luciferase and CellTiter-Fluor assays. 2. Assay plates were incubated. Evaporation was prevented by covering assay plates with metal lids containing holes to allow gas diffusion. 3. Compounds were added in a dose response manner with the final concentrations of 57, 11.4, 2.28, 0.46, 0.091, 0.018, 0.0037 uM. Vehicle-only plates, with DMSO being pin-transferred to columns 5-48, were inserted uniformly at the beginning and the end of each library to monitor and record any shifts in assay performance. 5. 125 uM Gly-Phe-7-Amino-4-trifluoromethylcoumarin (MP Biomedicals) working concentration was used at a final concentration of 25 uM. 7. To assess cell viability; the assay plates were read using the ViewLux high-throughput CCD imager (PerkinElmer), wherein single end-point fluorescence measurement was acquired (excitation 405/10; emission 540/25 nm). 8. Detection reagent SteadyGlo Luciferase (Promega) was added to the assay plate. 10. Luminescence is then measured on the ViewLux imager equipped with a clear emission filter using a 2 sec exposure. […]
In the case of `Clc1ccc(SCc2cc(N3CCOCC3)nc(-c3ccccn3)n2)cc1`, the Potency is reported as 10 µM (active).
In the case of `COc1cccc(NC(=O)CSc2nc3ncc(Br)cc3[nH]2)c1`, the “activity change, negative = cytotoxicity” value is reported as -9.63%.
For `Cc1c(N=C2C=CC(=O)c3ccccc32)c(=O)n(-c2ccccc2)n1C`, the Potency was 28.2 µM (active).
With `O=C(O)COc1ccc2oc3ccccc3c2c1` the “activity change, negative = cytotoxicity” value was 7.02%.
In the case of `O=C(CCC(=O)Nc1ccc(Br)cc1)N/N=C/c1ccccc1O`, the “activity change, negative = cytotoxicity” value is reported as -18.6%.
In the case of `CCOC(=O)c1cnc(-n2nc(C)cc2C)nc1NC1CCCC1`, the “activity change, negative = cytotoxicity” value is reported as -24.9%.
With `CCOc1ccccc1NC(=O)CCCc1nc2ccccc2c(=O)[nH]1` the “activity change, negative = cytotoxicity” value was -11%.
For `O=C1Nc2c(Br)cc(Br)c3cccc1c23`, the “activity change, negative = cytotoxicity” value was -20.9% [at 57.5 µM].
With `CC(=O)Nc1ccc(NC2=Nc3ccccc3N3C2=Nc2c(c(C)nn2-c2ccccc2)C3c2ccccc2)cc1` (stereo not given) the “activity change, negative = cytotoxicity” value was 21.2%.
For `O=C(CSc1nnnn1-c1ccccc1)Nc1nsc(-c2ccccc2)n1`, the “activity change, negative = cytotoxicity” value was -13.5% [at 57.5 µM].
For `Cn1c(/C=C/c2ccc(Cl)cc2Cl)c([N+](=O)[O-])c(=O)n(C)c1=O`, the Potency was 22.4 µM (active).
In the case of `COc1cccc(S(=O)(=O)NCc2ccc(C(=O)Nc3cccc(Cl)c3)cc2)c1`, the Potency is reported as 20 µM (active).
With `CC(=O)c1sc(C(C)(C)C)cc1NC(=O)/C=C/C(=O)O` the “activity change, negative = cytotoxicity” value was -20% [at 57.5 µM].
For `CCOC(=O)c1c(-c2ccccc2)oc2ccc(OCC(=O)NN)cc12`, the “activity change, negative = cytotoxicity” value was -25.4% [at 57.5 µM].
For `CCN(CC)CCNC(=O)c1ccc(NC(=O)Cc2cccc3ccccc23)cc1`, the “activity change, negative = cytotoxicity” value was -22.4%.
With `O=C(Nc1nc(NC(=O)c2ccco2)n(-c2ccccc2)n1)c1ccccc1` the Potency was 22.4 µM (active).
In the case of `O=C(CN1c2cccc3cccc(c23)S1(=O)=O)NCc1ccc(Cl)cc1`, the “activity change, negative = cytotoxicity” value is reported as 10.1%.
For `FC(F)(F)c1nc(-c2cccs2)ncc1-c1nnnn1-c1ccc(Cl)cc1`, the Potency was 35.5 µM (active).
For `O=C(CNC(=O)c1ccccc1O)N/N=C/c1cc(Br)ccc1OC(=O)/C=C/c1ccco1`, the “activity change, negative = cytotoxicity” value was -4.41%.
For `C=CCn1c(COc2ccccc2)nnc1SCC(=O)N/N=C/c1cc(Cl)ccc1O`, the “activity change, negative = cytotoxicity” value was -24.6% [at 57.5 µM].
With `COc1ccccc1-c1ccc2c(c1)C(C)(Cc1cccc(F)c1)C(=O)N2` (stereo not given) the “activity change, negative = cytotoxicity” value was -27.1% [at 57.5 µM].
For `COc1ccc(Cl)cc1NC(=O)Nc1cccc([N+](=O)[O-])c1C`, the “activity change, negative = cytotoxicity” value was -5.63%.
For `COc1ccc2c(Cl)c(C(=O)NN)sc2c1`, the “activity change, negative = cytotoxicity” value was 8.74%.
For `CCOC(=O)c1ccc2ncc(C(=O)OCC)c(Nc3ccc(N4CCOCC4)cc3)c2c1`, the Potency was 3.16 µM (active).
With `NC(=S)N1OC[C@@H]2COc3ccc4ccccc4c3[C@@H]21` the “activity change, negative = cytotoxicity” value was -27.5% [at 57.5 µM].
For `Cn1cc(/C=C/c2cc[n+](C)cc2)c2cc(F)ccc21`, the “activity change, negative = cytotoxicity” value was -9.68% [at 57.5 µM].
With `CCC(=O)c1ccc(OCC(O)CN(CCc2ccccc2)Cc2ccccc2)cc1` (stereo not given) the “activity change, negative = cytotoxicity” value was -22.7%.
For `COc1cccc(OCC(=O)Nc2cc(Cl)ccc2Oc2ccccc2)c1`, the “activity change, negative = cytotoxicity” value was 6.08%.
In the case of `Cc1ccc(OCC(=O)c2cc(C)n(Cc3cccs3)c2C)c([N+](=O)[O-])n1`, the “activity change, negative = cytotoxicity” value is reported as -23.1% [at 57.5 µM].
In the case of `Nc1cc2c3c(cccc3c1)C(=O)N(CCN1CCCC1)C2=O`, the Potency is reported as 22.4 µM (active).
With `O=C(NC(Nc1ncc(S(=O)(=O)c2ccc([N+](=O)[O-])cc2)s1)(C(F)(F)F)C(F)(F)F)c1ccc(Cl)cc1` the Potency was 10 µM (active).
With `Cc1nn(-c2ccccc2)c2nc(-c3cccs3)cc(C(=O)NN)c12` the “activity change, negative = cytotoxicity” value was -21.5% [at 57.5 µM].
In the case of `O=C(C(Br)=Cc1ccccc1)c1ccccc1`, the Potency is reported as 7.94 µM (active).
With `NC(Cc1ccc(F)cc1)c1csc(Nc2cc(NCc3ccco3)ncn2)n1` (stereo not given) the “activity change, negative = cytotoxicity” value was -10.8%.
With `Cc1cccc(/C=N/NC(=O)c2cccc(Cl)c2)n1` the “activity change, negative = cytotoxicity” value was -18.5%.
With `CCNc1ccc(Br)cc(C(=O)/C=C/c2ccccc2Cl)c1=O` the “activity change, negative = cytotoxicity” value was -23.3%.
In the case of `N#Cc1cc2cc3c(cc2nc1SCC(=O)N1CCOCC1)OCCO3`, the “activity change, negative = cytotoxicity” value is reported as -8.91%.
For `CCn1c2ccccc2c2cc(NC(=O)COC(=O)c3cccc(S(=O)(=O)NC)c3)ccc21`, the “activity change, negative = cytotoxicity” value was -19.4% [at 57.5 µM].
With `Cn1c2c(c(=O)[nH]c1=O)C(c1cccc(O)c1)C1=C(N2)c2ccccc2C1=O` (stereo not given) the Potency was 22.4 µM (active).
In the case of `CCCCOc1ccccc1NC(=O)c1scc2c1OCCO2`, the “activity change, negative = cytotoxicity” value is reported as -17.1%.
With `O=C1/C(=C\c2cc(Cl)c(O)c(Cl)c2)SC(=S)N1Cc1ccccc1` the Potency was 15.8 µM (active).
In the case of `C[C@@H]1ON(C)[C@H]2C[C@H]3c4[nH]c5ccc(-c6ccc7c(c6)OCO7)cc5c4CCN3C(=O)[C@@H]12`, the “activity change, negative = cytotoxicity” value is reported as -27.8% [at 57.5 µM].
With `O=C(Nc1ccc(F)cc1)c1sccc1SCc1cccc(C(F)(F)F)c1` the “activity change, negative = cytotoxicity” value was -26.1% [at 57.5 µM].
With `O=C(NC(c1ccccc1)c1c(O)ccc2ccccc12)c1ccccc1Cl` (stereo not given) the “activity change, negative = cytotoxicity” value was -20.7%.
In the case of `Cn1c(CO)cnc1S(=O)(=O)Cc1ccc([N+](=O)[O-])cc1`, the “activity change, negative = cytotoxicity” value is reported as -12.7% [at 57.5 µM].
For `S=C(Nc1ccccc1)Nc1ccc(OCc2ccc(Cl)cc2Cl)cc1`, the “activity change, negative = cytotoxicity” value was -16.1% [at 57.5 µM].
With `CC(C)C(CCNCc1ccccn1)c1ccc(Cl)cc1` (stereo not given) the “activity change, negative = cytotoxicity” value was -16.9% [at 57.5 µM].
In the case of `CCOC(=O)C(NS(=O)(=O)c1ccc(C)cc1)(C(F)(F)F)P(=O)(OCC(C)C)OCC(C)C` (stereo not given), the “activity change, negative = cytotoxicity” value is reported as -12.5%.
In the case of `Cc1cc2c(c(/C=C/C(=O)c3ccccc3)c1)OC1(C=C2)Oc2ccccc2C(=O)N1C` (stereo not given), the Potency is reported as 25.1 µM (active).
With `COc1ccccc1CNc1nc(NC(C)C)nc2cc(-c3ccccc3)sc12` the Potency was 28.2 µM (active).
